The campaign covered roughly 2,100 compounds. About 260 (12%) were called active. Not shown: some 58% with an inconclusive outcome. The call rests on the fitted dose curve; in most records, active means well fitted cell-killing curve with a large enough effect; inconclusive means small, poorly fitted or top-dose-only effect, or effect the other way; inactive means flat fitted curve, though single readings scatter. Some of the results follow. Entries that show only a call come without a potency.
Potency means the concentration at half of the fitted maximal effect.

This experiment is described as follows: Viability Counterscreen for Confirmatory qHTS for Inhibitors of ATXN expression. Further: nearly all actives have a fitted effect of over 50% in size. The following applies: HEK-293 ATXN2-luc cells viability, CellTiter-Fluor, 24 h. The method, boiled down:
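Luminescence read-out (SteadyGlo, 5 min) followed a 30 min Gly-Phe-AFC (25 uM final) viability fluorescence read. ATXN2-luciferase reporter cells were exposed 24 h to a dilution series. Medium-only wells served as the 100% inhibition reference.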
Consider `Nn1cnnc1N/N=C/c1cc(Br)cc(Br)c1O`, for which the Potency entry is “inactive”.

Turning to `c1ccc(CN=C(NCc2ccccc2)NCc2ccccc2)cc1`, the Potency is 31.6 µM (active).

As to `CCC(C)Sc1cc(C(F)(F)F)c(C(=O)Nc2ccc(Cl)cc2)cn1` (stereo not drawn), the Potency entry was “inactive”.

Consider `C(=N\Nc1nc2ccccc2[nH]1)/c1cccc2nccnc12`, for which the Potency entry is “inactive”.

As for `CCN(Cc1ccccc1)S(=O)(=O)c1ccc(C(=O)Nc2nnc(C3CC3)o2)cc1`, the Potency entry was “inactive”.

As for `CN1CCC2(CC1)N=C(c1ccc(F)cc1)C(=S)N2C(=O)c1ccc(C(C)(C)C)cc1`, the Potency result is “inactive”.

As to `COc1ccc2nc(C)cc(NCc3cccc(C(F)(F)F)c3)c2c1`, the Potency was 22.4 µM (active).

With `Cc1ccc(NC(=O)c2cnc(N3CCN(c4ccccn4)CC3)c3ccccc23)c(Br)c1`, the Potency was 14.1 µM (active).

On to `COc1ccc(N(C)S(=O)(=O)c2ccc(Cl)c(C(=O)NCCc3ccc(Cl)cc3)c2)cc1`, for which the Potency entry is “inactive”.

Turning to `Cc1cc(C)c(C)c(OC(=O)c2sc(Cl)nc2C)c1`, the Potency was 28.2 µM (active).

`CCCCCn1c(=O)c2ccccc2n2c(CCl)nnc12`: the Potency was 25.1 µM (active).

As to `COc1cc2[nH]c(=O)n(CCCCCC(=O)N3CC=C(c4ccccc4)CC3)c(=O)c2cc1OC`, the Potency was 3.16 µM (active).

Turning to `Cc1ccc(-c2nc3ccc(Cl)cn3c2CC(C)(C)C)cc1`, the Potency entry was “inactive”.

`O=C(CCc1ccccc1)N/N=C/c1cc(Br)ccc1O`: the Potency result was “inactive”.

`CCN(CC)C(=O)C1=C(C)N(CCC2=CCCCC2)C(=O)C(CC(=O)NC(c2ccccc2)c2ccccc2)C1` (stereo not drawn): the Potency entry was “inactive”.

Turning to `C=CCNc1oc(-c2ccc(Cl)cc2)nc1C#N`, the Potency result was “inactive”.

For `Cc1ccc(SC2=C(N(C)C)C(=O)c3ccccc3C2=O)cc1`, the Potency entry was “inactive”.

As for `Cc1cccc(OCCCC(=O)Nc2nccs2)c1`, the Potency result was “inactive”.

Consider `Nc1nc(NCCCN2CCOCC2)nc(Nc2cccc(Cl)c2)c1[N+](=O)[O-]`, for which the Potency entry was “inactive”.

Regarding `CCOC(=O)c1c(NC(=O)COC(=O)c2ccccc2NC)sc(C(=O)N(C)C)c1C`, the Potency result is “inactive”.

As for `CC1CCCN(S(=O)(=O)c2ccc(C(=O)Nc3nnc(-c4ccccc4Cl)o3)cc2)C1` (stereo not drawn), the Potency entry is “inactive”.

For the compound `CCc1noc(C)c1C(=O)N1CCSC1=Nc1cccc(Cl)c1C`, the Potency result is “inactive”.

For `Cc1[nH]c(=O)c(C(=O)/C=C/c2ccccc2)c2c1CCCC2`, the Potency is 20 µM (active).

In the case of `CCOC(=O)Oc1c(OC)cc(C(=O)O[C@@H]2C[C@@H]3CN4CCc5c([nH]c6cc(OC)ccc56)[C@H]4C[C@@H]3[C@H](C(=O)OC)[C@H]2OC)cc1OC`, the Potency result was “inactive”.

For `CC(C)C(=O)Nc1ccc(C(=O)N/N=C/c2cc(Br)cc(Br)c2O)cc1`, the Potency is 28.2 µM (active).

For the compound `COc1cc(-c2ccc3sc(-c4ccsc4)c(C#CCO)c3c2)cc(OC)c1OC`, the Potency is 22.4 µM (active).

Regarding `CC(C)n1c(NCc2cc(Cl)ccc2O)nc2ccccc21`, the Potency result was “inactive”.

Consider `Cc1c(N/N=C(\C#N)C(=O)c2ccccc2)c(=O)n(-c2ccccc2)n1C`, for which the Potency is 12.6 µM (active).

As to `CCOC(=O)C(NS(=O)(=O)c1ccc(C)cc1)(C(F)(F)F)P(=O)(OCC(C)C)OCC(C)C` (stereo not drawn), the Potency result is “inactive”.

With `COc1cc(OC)cc(-c2cc3nc(C)c(CCC(=O)NCc4ccccc4)c(C)n3n2)c1`, the Potency entry was “inactive”.

As to `COc1cccc(N2CCN(c3nc(-c4ccccc4C)cc(=O)[nH]3)CC2)c1`, the Potency result is “inactive”.

Take `O=C(N/N=C\c1cc(Cl)ccc1O)c1ccc(S(=O)(=O)N2CCCCC2)cc1`: the Potency result was “inactive”.

With `CCCNC(=O)c1ccc2c(=O)c(O)c(-c3cccc(Br)c3)[nH]c2c1`, the Potency entry was “inactive”.

In the case of `CC(C)(C)c1ccc(NC(=O)N2CCCN(c3c(Cl)cncc3Cl)CC2)cc1`, the Potency result was “inactive”.

With `CC(C)CC(N)c1csc(Nc2ccc(C(=O)N(C)Cc3ccccc3)cn2)n1` (stereo not drawn), the Potency is 14.1 µM (active).

As to `CCc1cc(-c2[nH]ncc2-c2ccc(OC)cc2)c(O)cc1O`, the Potency entry was “inactive”.

Take `Cc1nn2c(NCc3ccccn3)c3c(nc2c1-c1ccccc1)CCC3`: the Potency is 11.2 µM (active).

With `CC(=O)Nc1cc(-c2ccc(C(=O)NC3CC3)cc2)cn2c(-c3cccc(C(C)=O)c3)cnc12`, the Potency result was “inactive”.

Regarding `O=C(Nc1ccc(Cl)c(Cl)c1)Nc1nnc(CSc2ccccc2)s1`, the Potency was 2.51 µM (active).

On to `COC(=O)c1ccsc1NC(=O)CN1CCN(Cc2ccc3c(c2)OCO3)CC1`, for which the Potency result was “inactive”.

Consider `Cc1cc(Cl)ccc1-c1cc2nc(NCCCN(C)C)n(C)c(=O)c2s1`, for which the Potency entry is “inactive”.

Consider `Cc1ccc2c(c1)-c1c(cnn1CC(=O)N1CCCN(Cc3ccccc3F)C1)CO2`, for which the Potency entry is “inactive”.

As for `COc1cc(OC)c(OC)cc1/C=C1\CC(C)C/C(=C\c2cc(OC)c(OC)cc2OC)C1=O` (stereo not drawn), the Potency was 17.8 µM (active).

With `CN(C)CCNc1cccc2sc3ccc(O)cc3c(=O)c12`, the Potency is 22.4 µM (active).

Regarding `O=C(Nc1cccc(S(=O)(=O)N2CCOCC2)c1)c1ccc2c(=O)n3c(nc2c1)CCCCC3`, the Potency result is “inactive”.

As for `Cc1sc2nc(CN3CCCC3)nc(N3CCC(C(N)=O)CC3)c2c1C`, the Potency entry was “inactive”.

Regarding `COC(=O)COc1ccc(-c2nccc(-c3ccccn3)n2)cc1`, the Potency result is “inactive”.

Regarding `CCc1ccc(NC(=O)C2CCN(S(=O)(=O)c3ccc4c(c3)CC(C)N4C(C)=O)CC2)cc1` (stereo not drawn), the Potency entry was “inactive”.

For `CC[n+]1c(C=C2C=C(C)OC(C)=C2)sc2ccccc21`, the Potency was 11.2 µM (active).

Consider `CN(Cc1ccccc1)C(=O)c1ccc(Nc2nc(C(N)Cc3ccccc3)cs2)nc1` (stereo not drawn), for which the Potency is 14.1 µM (active).

`O=C(N/N=C/c1cc(Cl)ccc1O)c1cccnc1`: the Potency entry is “inactive”.

For `NC(=S)n1[nH]c(-c2ccc([N+](=O)[O-])cc2)c(N=Nc2cccc(Cl)c2)c1=O`, the Potency was 11.2 µM (active).

As for `CCC1=C(OC(=O)N(CC)CC)N2C(=O)OC(=NCCc3c[nH]c4ccccc34)[C@]2(Cc2ccccc2)[C@H]2C1=CC[C@H]1C(=O)N(c3ccccc3)C(=O)[C@H]12`, the Potency result is “inactive”.

`Cc1ccc(NC(=O)CNC(=O)c2cccc(Cl)c2)nc1`: the Potency entry was “inactive”.

On to `Cc1cc(C)cc(NC(=O)CCc2nc3sc4c(c3c(=O)[nH]2)CCCC4)c1`, for which the Potency entry is “inactive”.

Consider `O=C(Nc1ccccc1C(=O)Nc1nnc(C(F)(F)F)s1)c1ccccc1`, for which the Potency is 3.98 µM (active).

`CCN(CC)CCNc1ccnc2cc(Cl)ccc12`: the Potency entry is “inactive”.

As for `CCN(CC)CCn1nc2c3c(cccc3c1=O)-c1ccccc1-2`, the Potency is 14.1 µM (active).

For `CSCC[C@H](NC(=O)OC(C)(C)C)C(=O)N/N=C/c1cccc2cccnc12`, the Potency result is “inactive”.

Consider `CN1CCN(c2ccc(-c3cc(NC=O)c4ncc(-c5ccc(F)c(Cl)c5)n4c3)cc2)CC1`, for which the Potency was 25.1 µM (active).

With `Cc1cc2c(c(/C=C/C(=O)c3ccccc3)c1)OC1(C=C2)Oc2ccccc2C(=O)N1C` (stereo not drawn), the Potency is 25.1 µM (active).

Regarding `Cc1cc(Br)ccc1NC(=O)c1cnc(N2CCN(c3ccccn3)CC2)c2ccccc12`, the Potency entry is “inactive”.

Turning to `O=C(Nc1cccc(S(=O)(=O)C(F)F)c1)c1ccc(Cl)c(S(=O)(=O)N2CCOCC2)c1`, the Potency was 28.2 µM (active).

In the case of `COc1cc(/C=C(/C#N)C(=O)NCCc2c[nH]c3ccccc23)ccc1OCc1ccccc1F`, the Potency is 25.1 µM (active).

For the compound `C(=N\NC(=Nc1ccccc1)c1ccccn1)/c1ccccn1`, the Potency result is “inactive”.

On to `O=C(c1ccco1)N1CCN(c2ccnc3cc(Cl)ccc23)CC1`, for which the Potency result is “inactive”.

As to `COc1cc(OC)cc(-c2cc3nc(C)c(CCC(=O)O)c(C)n3n2)c1`, the Potency result was “inactive”.

`CCC(CC)C(=O)c1c[nH]c(C(=O)NCc2ccccn2)c1`: the Potency result is “inactive”.

On to `O=C(NN=Cc1ccc(O)cc1O)c1ccccc1NS(=O)(=O)c1cccs1`, for which the Potency entry is “inactive”.

With `Cc1nc2ncnn2c(N2CCN(c3cccc(C(F)(F)F)c3)CC2)c1C`, the Potency result is “inactive”.

Consider `CC(C)C(=O)NC(c1ccccc1)c1cc([N+](=O)[O-])c2cccnc2c1O` (stereo not drawn), for which the Potency was 22.4 µM (active).

Consider `CCOC(=O)N1CCN(c2ccnc3cc(Cl)ccc23)CC1`, for which the Potency entry was “inactive”.

As to `CC1CCN(C(=O)c2cc3nc(-c4ccccc4)cc(-c4ccccc4)n3n2)CC1`, the Potency entry was “inactive”.

For the compound `COC(=O)N/N=C/c1cn(CC(C)COc2ccccc2)c2ccccc12` (stereo not drawn), the Potency entry was “inactive”.

Take `Cc1ccc(/C=C2\SC(=S)N(CCCC(=O)Nc3cccnc3)C2=O)cc1`: the Potency was 31.6 µM (active).

For `CCN(c1ccccc1)S(=O)(=O)c1ccc(C(=O)N(CCCN(C)C)c2nc3c(C)cccc3s2)cc1`, the Potency was 20 µM (active).

In the case of `CC(/C=C/c1ccc2c(c1)OCO2)=N\NC(=O)c1cccc([N+](=O)[O-])c1`, the Potency entry is “inactive”.

Regarding `COc1cccc(C2CC(c3c(-c4ccccc4)c4cc(Cl)ccc4[nH]c3=O)=NN2S(C)(=O)=O)c1OC` (stereo not drawn), the Potency result was “inactive”.

Turning to `OC(CNCCc1ccccc1)COc1ccc(OCC(O)CNCCc2ccccc2)cc1` (stereo not drawn), the Potency was 22.4 µM (active).

As for `COc1ccc(O)c(/C=N/NC(=O)c2ccc(OCc3cccc(Br)c3)cc2)c1`, the Potency entry is “inactive”.

`CCOC(=O)C(C(C)=O)c1c(Br)c(O)c(O)c2c(C(=O)c3ccc(C)cc3)coc12` (stereo not drawn): the Potency is 15.8 µM (active).

On to `CNc1ccccc1C(=O)OC(C)C(=O)Nc1ccc(Cl)cn1` (stereo not drawn), for which the Potency entry is “inactive”.

In the case of `Cc1ccc2nc(NC(=O)CSCC(=O)OCC(=O)c3ccc(Br)cc3)sc2c1`, the Potency entry was “inactive”.

As for `CCC(=O)NC(c1ccc(C)cc1)c1cc([N+](=O)[O-])c2cccnc2c1O` (stereo not drawn), the Potency was 22.4 µM (active).

`O=C(CSc1nnnn1-c1ccccc1)Nc1nsc(-c2ccccc2)n1`: the Potency entry is “inactive”.

As to `COC(=O)Cc1[nH]n(-c2nc3ccccc3s2)c(=O)c1C(C)=Nc1ccc(C)cc1`, the Potency entry is “inactive”.

Take `Cc1ccc(NC(=O)CCC(=O)c2cc(C)sc2C)nc1`: the Potency entry was “inactive”.

As for `O=[N+]([O-])c1ccc(/C=N/N=C/c2ccc([N+](=O)[O-])o2)o1`, the Potency was 7.94 µM (active).

As to `O=C(NCc1ccco1)c1ccc(-c2cccc(Cl)c2)o1`, the Potency result is “inactive”.

In the case of `Cc1ccc(C)c(OCCCC(=O)Nc2nccs2)c1`, the Potency result is “inactive”.

Regarding `COc1ccc(N(CC(=O)N2CCN(c3ccc(Cl)cc3)CC2)S(=O)(=O)c2c(C)n[nH]c2C)cc1`, the Potency entry is “inactive”.

As to `CNc1nc2c(N)ncnc2n1[C@H]1O[C@@H](CO)[C@H](O)[C@@H]1O`, the Potency entry is “inactive”.

As for `CCn1c(CCC(=O)Nc2nc3c(s2)CCCC3)nc2cc(S(=O)(=O)N(C)C)ccc21`, the Potency entry is “inactive”.

`Cn1c(=O)c2cc(NC(=O)Nc3cccnc3)ccc2n1Cc1ccc(Cl)cc1`: the Potency entry is “inactive”.

Regarding `COC(=O)C1=C(C)N(c2ccc(Cl)c(Cl)c2)C(=O)C1`, the Potency result was “inactive”.

For `COc1cc(C#Cc2c(-c3cncn3C)n(C)c3ccc(-c4cnc(OC)nc4)cc23)cc(OC)c1`, the Potency result was “inactive”.

`OC(c1ccccc1)(c1nc(-c2ccc3ccccc3c2)cs1)C(F)(F)F` (stereo not drawn): the Potency entry is “inactive”.

In the case of `Cc1cc(OCC(=O)Nc2ccc(Br)cc2)cc2c1C(=O)CC(C)(C)O2`, the Potency entry was “inactive”.

These data come from PubChem BioAssay AID1745850 (National Center for Advancing Translational Sciences (NCATS), 2022).
